# From ChEMBL document CHEMBL3433997, “St. Jude Leishmania screening dataset” (2016)
# How the values were obtained:
# Assay type in all cases: functional
# [1] = molecular target: Solute carrier family 2, facilitated glucose transporter member 1 (Homo sapiens) (UniProt P11166); test: ST_JUDE_LEISH: Cytotoxicity at 2uM final concentration against transgenic Leishmania Mexicana promastigotes LmGLUT1 that are glucose transport deficient and complemented with the human glucose transporter GLUT1. Activity is measured by DNA content using SYBR green in vitro
# Sequence of Solute carrier family 2, facilitated glucose transporter member 1 (Homo sapiens) (P11166 whole entry): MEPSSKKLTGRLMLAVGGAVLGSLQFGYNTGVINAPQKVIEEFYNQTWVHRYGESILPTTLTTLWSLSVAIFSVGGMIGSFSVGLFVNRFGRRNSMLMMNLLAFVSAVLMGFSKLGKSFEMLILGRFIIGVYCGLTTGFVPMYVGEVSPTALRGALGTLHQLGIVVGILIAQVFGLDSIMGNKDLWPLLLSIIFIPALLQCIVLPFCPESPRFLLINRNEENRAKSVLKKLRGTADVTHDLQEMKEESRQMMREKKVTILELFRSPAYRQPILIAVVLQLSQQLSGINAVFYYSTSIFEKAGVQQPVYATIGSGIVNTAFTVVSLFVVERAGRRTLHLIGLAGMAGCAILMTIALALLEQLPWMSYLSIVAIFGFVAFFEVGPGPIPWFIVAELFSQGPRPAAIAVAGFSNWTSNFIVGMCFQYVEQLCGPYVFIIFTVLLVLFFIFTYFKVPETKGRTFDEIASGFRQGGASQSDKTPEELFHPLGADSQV
# [2] = molecular target: Hexose transporter 1 (Plasmodium falciparum) (UniProt O97467); test: ST_JUDE_LEISH: Cytotoxicity at 2uM final concentration against transgenic Leishmania Mexicana promastigotes LmPfHT that are glucose transport deficient and complemented with the Plasmodium falciparum hexose transporter. Activity is measured by DNA content using SYBR green in vitro
# [3] = molecular target: Glucose transporter (Leishmania mexicana) (UniProt O61059); test: ST_JUDE_LEISH: Cytotoxicity at 2uM final concentration against transgenic Leishmania Mexicana promastigotes LmGT2 that are glucose transport deficient and complemented with the L. Mexicana glucose transporter 2. Activity is measured by DNA content using SYBR green in vitro
SMILES,inhibition [1] [%],inhibition [2] [%],inhibition [3] [%]
COc1ccc2ccccc2c1CCCCN1CCN(CC(c2ccc(F)cc2)N2CCC(N3CCCC3)CC2)CC1 (configuration not stated),3.25,3.63,7.05
CC(=O)Nc1ccc(C(=O)Nc2ccc(-c3csc(-c4nc5ccccc5[nH]4)c3)cc2)cn1,1.44,1.57,0.75
O=C(Nc1ccc(Cl)cc1)c1ccc(CN2CCCN(Cc3cccc(F)c3)CC2)cc1,-0.02,5.11,3.31
CC(C)(C)NC(=O)COC(=O)c1c2c(nc3ccccc13)C(=Cc1ccc3c(c1)OCO3)CCC2,1.65,1.17,0.48
CCN(CC)CCN(Cc1ccc(-c2ccc(C(F)(F)F)cc2)cc1)C(=O)Cn1c(CCc2cccc(F)c2F)nc(=O)c2cc(F)c(F)cc21,9.33,7.63,9.47
CCCOc1ccc(C(=O)Nc2nonc2-c2ccc(OC)c(OC)c2)cc1,8.69,7.86,5.89
CCCCCC(C)N/C(=N/c1ccccc1Br)Nc1ccc(C#N)cc1O (configuration not stated),2.35,1.33,0.92
OC1CCCN(Cc2cccc(-c3ccc(-c4nc5ccccc5[nH]4)cc3)c2)C1 (configuration not stated),3.91,5.45,-2.43
Cc1noc(-c2cccs2)c1C(=O)NCCc1cccc(Cl)c1,5.34,5.32,2.4
Cc1ccccc1C1CCN(C2CCC(NC(=O)c3cc(-c4ccccc4)oc3C)CC2)CC1 (configuration not stated),-1.06,0.71,-1.44
COc1ccc(-c2nc3cccnc3n2CC(=O)Nc2cc(Cl)c(Cl)cc2Cl)c(OC)c1,-3.62,-1.91,-2.74
CN(C)S(=O)(=O)c1ccc(N2C(=O)C3C(C2=O)C2(c4ccccc4)C(=O)C3(c3ccccc3)C(c3ccccc3)=C2c2ccccc2)cc1 (configuration not stated),-0.75,-2.18,-2.57
COc1ccc(CCNCCCCCCNCCc2ccccc2Cl)cc1OC,1.25,0.29,1.91
O=C(Nc1ccc(C(F)(F)F)cc1)c1ccc(S(=O)(=O)NC2CCCN(CC3CCCCC3)C2)cc1 (configuration not stated),6.6,4.53,4.45
CCn1cc(-c2cc(C(=O)Nc3ccc(OC)cc3C)c3ccccc3n2)c(C)n1,7.19,4.56,3.97
CC(C)(C)c1ccc(NC(=O)c2ccc(CN3CCCN(Cc4cccc(F)c4)CC3)cc2)cc1,13.7,13.3,11.8
COc1ccc(NC(=O)Nc2ccc(-c3ccncc3)c(C(F)(F)F)c2)cc1N1CCN(C)CC1,13.1,12.6,9.27
O=C(CSc1nccn1Cc1ccco1)Nc1cc(C(F)(F)F)ccc1Cl,13.1,10.5,9.28
Cc1ncc([N+](=O)[O-])n1CCOC(=O)NC(NCC1COc2ccccc2O1)C(Cl)(Cl)Cl (configuration not stated),2.63,2.63,2.19
O=C(Nc1ccc(-c2nc3ccccc3[nH]2)cc1)C1CCN(Cc2ccc(F)cc2)CC1,41.4,44.9,30.5
CN1CCC(c2csc3ccc(NC(=O)Nc4ccc(-c5ccncc5)c5ccccc45)cc23)CC1,-0.99,0.65,2.4
OCC1CCCCN1Cc1cccc(-c2cccc(-c3nc4ccccc4[nH]3)c2)c1 (configuration not stated),6.6,4.14,4.46
CCCn1cnc2cc(C(=O)Nc3ccc(-c4cccc(CN(C)C)c4)cc3)ccc2c1=O,55,3.03,5.21

SMILES,inhibition [1] [%],inhibition [2] [%],inhibition [3] [%]
CCCNCc1ccc(-c2ccc(CN(CC3CCCO3)C(=O)C3CC(=O)c4ccccc43)cc2)nc1 (configuration not stated),6.13,3.74,3.19
O=C(/C=C/c1ccc(Cl)c(Cl)c1)N1CCC(CNCc2cccc3cc[nH]c23)CC1,1.64,0.75,1.48
COc1ccc(NC(=O)c2cc(NC(=O)C3(N)CC3)c(=O)n(Cc3ccc(C(N)=O)cc3)c2)cc1,0.5,3.44,2.12
O=C(N[C@@H](CC1CCCCC1)C(=O)NC1CCCc2ccccc21)c1ccc(O)c(-c2ccc(Cl)c(Cl)c2)c1 (some centres not stated),1.23,0.75,0.12
CN(C)CCN(C)Cc1ccc(-c2ccc3c(Nc4ccc(Oc5ccccn5)cc4)ccnc3c2)o1,-2.89,-0.77,-2.18
COc1ccc(CNC(=O)Nc2cc3cc(-c4ccc(CN5CCCC5)cc4)ccc3n3c(C)nnc23)cc1,2.37,0.34,0.89
CC(Nc1ccc2c(c1)OCCO2)C(=O)Nc1cc(C(F)(F)F)ccc1N1CCOCC1 (configuration not stated),7.38,8.1,6.63
O=S(=O)(NCCN1CCCC1)c1ccc(-c2cccc(CNCc3ccc(F)cc3)c2)s1,6.73,2.44,-1.98
C=C(F)c1sc(CNCCCNc2nc3ccccc3[nH]2)c(C)c1Br,57.5,73.8,68.7
Cn1nc(-c2ccc(NC(=O)Nc3cc(C(F)(F)F)cc(C(F)(F)F)c3)c(F)c2)c2cnc(NCCN3CCOCC3)nc21,2.68,2.48,3.49
CCC(=O)c1cc(C(=O)NCCc2cccc(OC)c2)ccc1OC,12.4,11.3,11.3
Nc1cnc(C#Cc2cc3ncnc(N(CCN4CCOCC4)c4ccc(OCc5cccc(F)c5)c(Cl)c4)c3s2)cn1,1.16,0.42,-3.58
CC(Oc1ccc(Cl)cc1Cl)c1nc(-c2ccc(NC(=O)c3ccco3)cc2)no1 (configuration not stated),2.46,1.87,-0.2
CN(C)CCOc1ccnc2ccc(NC(=O)Cc3ccc(-c4ccncc4)c4ccccc34)cc12,1.07,-0.32,7.74
COc1cccc(NC(=O)c2cc([N+](=O)[O-])ccc2NC(=O)CN2CCc3ccccc3C2)c1,4.59,0.9,4.74
O=c1cc(NCCCNCc2ccccc2-c2ccccc2)[nH]c2ccccc12,2.76,3.22,1.59
O=C(Nc1ccc2ccccc2n1)c1ccccc1-c1ccccc1,-0.59,2.19,-0.78
Cc1cccc2nc(-c3ccc(-c4ccc(NC(=O)Nc5cccc(C#N)c5)cc4)cc3)[nH]c12,9.74,6.91,7.39
COc1ccc2nccc(NCC3(O)CCC(NCc4ccc5c(n4)NC(=O)CS5)CC3)c2n1 (configuration not stated),4.33,3.51,4.28
Cc1cc(N[C@@H](CC(C)C)C(=O)Nc2ccccc2)nc(NCCc2ccccc2)n1,3.68,2.93,0.92
COc1ccc(-c2ccc(S(=O)(=O)Nc3cc4c(cc3OC(C)C)CCNCC4)cc2)cc1,-2.14,-1.7,-2.37
O=C(Nc1ccc(-c2cccc(-c3nc4ccccc4[nH]3)c2)cc1)Nc1ccc2c(c1)OCO2,1.87,2.62,0.58
CC(C)COc1ccc(Cl)cc1Cc1ccc(-c2nc3ccc(F)c(F)c3[nH]2)o1,0.98,-1.63,0.57

SMILES,inhibition [1] [%],inhibition [2] [%],inhibition [3] [%]
CC(=O)Nc1ccc(CCNC(C)Cc2ccc(C(=O)Nc3ccc(CC(C)NCCc4cccc(Cl)c4)cc3)cc2)cc1 (configuration not stated),2.17,-1.77,0.98
Cc1cccc(N2C(N)=NC(N)=NC2(C)C)c1C,0.74,1.41,1.09
O=C(c1cccc(-c2cccc(-c3nc4cc(C(F)(F)F)ccc4[nH]3)c2)c1)N1CCCCC1CN1CCC(O)C1 (configuration not stated),-0.81,-0.87,-1.32
Cc1ccc2[nH]c3c(NCCCN(C)C)ncnc3c2c1,-1.63,-0.22,-0.28
O=C(/C=C/c1ccc(Cl)c(Cl)c1)NCCCCCN1CCC(NC(=O)c2ccc(F)cc2)CC1,6.17,3.16,5.01
CCOc1ccc2c(=NN=Cc3ccccc3F)cc(C)[nH]c2c1,1.77,1.33,-0.43
Cc1nc(-c2cccc(C(=O)N(Cc3cncn3Cc3cccc(C(F)(F)F)c3)CC3CC3)c2)cs1,2.11,4.67,4.26
Oc1cccc2ccc(Nc3ccccn3)nc12,0.94,2.29,-0.77
CCC(C)NS(=O)(=O)c1ccc2nc(Nc3ccc(C)c(Cl)c3)n(C(C)C(C)C)c2c1 (configuration not stated),2.38,2.08,1.6
CCCCC(NCC)c1ccc(OCCOc2ccc(C(CCCC)NCC)cc2)cc1 (configuration not stated),81.2,41.5,106
CC(C)c1ccc(N2CCN(CCCCNC(=O)c3ccc(NC(=O)c4cc(Cl)cc(Cl)c4)cc3)CC2)cc1,-0.22,1.11,1.9
CN1CCN(c2ccnc3cc4c(cc23)N(Cc2ccccc2)CC4)CC1,-1.34,-0.13,0.13
C=CCOc1ccc(Cc2cnc(N)nc2N)cc1CCC,3.94,4.62,1.19
O=C(Nc1ccc(C(=O)Oc2cccc3ccccc23)cc1)N[C@@H](Cc1ccc(O)cc1)C(=O)NC1CCN(Cc2ccc(O)cc2)C1 (some centres not stated),20.6,17.7,17.4
CN(C)CCn1cc(C(=O)c2cc(Cl)ccc2O)cc1-c1nc2ccccc2c(=O)[nH]1,0.7,-0.71,-2.96
CCCN(Cc1nnc(-c2ccco2)o1)C(=O)C1CCCN(C(=O)c2ccc(Cl)cc2)C1 (configuration not stated),1.85,0.73,-0.96
CC(=O)Nc1ccc(CN2CCC(NC(=O)c3ccc(-c4ccc(N(C)C)cc4)s3)CC2)cc1,2.06,1.82,2.63
CCOc1ccc2[nH]c(-c3ccccc3)cc(=NN=Cc3ccncc3)c2c1,1.66,4.54,-0.25
Cc1c(Cn2nc(Cl)c(N3CCNCC3)cc2=O)cccc1NC(=O)Nc1ccc(-c2ccccc2)cc1,-2.62,-2.29,-0.03
CC(=O)Nc1cccc(C(=O)Nc2cccc(-c3ccc(-c4nc5cc(F)ccc5[nH]4)s3)c2)c1,2.81,3.63,0.19
CCn1cnc2c(N3CCCS3(=O)=O)cc(C(=O)N[C@@H](Cc3ccccc3)[C@H](O)CNC(C)(C)c3cccc(C(F)(F)F)c3)cc21,3.01,2.45,2.04
Cc1cccc(C(=O)NC(NC(=S)Nc2ccc([N+](=O)[O-])cc2)C(Cl)(Cl)Cl)c1 (configuration not stated),3.68,3.52,-0.6
CC(C)C[C@H]1c2[nH]c3ccc(Cl)cc3c2CCN1C(=O)CCc1ccccc1,3.74,2.53,-0.65
